Results on 9 compounds are retold here after PubChem BioAssay (Tox21).

A number with no mark means an inactive call. Records with an inconclusive call do not appear. Active and inactive are the calls of the source. The call rests on the fitted dose curve; in most records, active means well fitted curve in the direction sought with a large enough effect in the repeat runs; inconclusive means weak or mixed curves; inactive means no such curve, though single readings can be large; an effect the other way counts as inactive or inconclusive.

A short description of assay [1]: Human pregnane X receptor (PXR) small molecule agonists, qHTS cell viability counter screen (AID 1346977). Further: nearly all actives have a fitted effect of over 50% in size. Further: potency means the concentration at half of the fitted maximal effect. A digest of the protocol: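 Tox21 qHTS format; PXR-Luc HepG2, 2,000/well, charcoal-stripped FBS 5%. Cpd exposure 24hr. Read: CellTiter-Fluor fluorescence, multiplexed with luciferase.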
A general note: qHTS replaces the single test concentration by a dilution series.

Assay [2] in a line: Caspase-3/7 induction in HepG2 cells by small molecules, qHTS assay (AID 1346978). Further: nearly all actives have a fitted effect of over 15% in size. A digest of the protocol: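 Wild-type HepG2 cells (2,000/well) were settled 5 h at 37 C, 5% CO2, then exposed to compounds in DMSO for 17 h. Caspase-3/7 activity was read by luminescence 30 min after adding Caspase-Glo 3/7 reagent at room temperature.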
Assay [3] in a line: Caspase-3/7 induction in CHO-K1 cells by small molecules, qHTS cell viability counter screen (AID 1346979). Further: nearly all actives have a fitted effect of over 35% in size. Further: potency means the concentration at half of the fitted maximal effect. A digest of the protocol: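 CellTiter-Fluor viability check, qHTS format: wild-type CHO-K1, 16hr compound treatment, 1hr reagent incubation, fluorescence read.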
The nature of assay [4]: Caspase-3/7 induction in HepG2 cells by small molecules, qHTS cell viability counter screen (AID 1346981). Further: nearly all actives have a fitted effect of over 30% in size. Further: potency means the concentration at half of the fitted maximal effect. A digest of the protocol:
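The parent HepG2 line is plated at 2,000 cells per well and rested 5 hr before compound pinning from DMSO stocks. Following a 16-hr treatment at 37 C, a fluorogenic live-cell substrate (CellTiter-Fluor) reports viability after 1 hr.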

For assay [5], the target named is Nuclear receptor subfamily 1 group I member 2 (Homo sapiens) (UniProt O75469). Nature of the assay: Human pregnane X receptor (PXR) small molecule agonists, qHTS assay (AID 1346982). Further: nearly all actives have a fitted effect of over 35% in size. Further: potency means the concentration at half of the fitted maximal effect. A digest of the protocol: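 After plating in 5% charcoal-stripped FBS and a 5 hr rest, PXR-Luc HepG2 cells received compounds in DMSO. Following 24 hr at 37 C, ONE-Glo was added and light output read.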

Assay [6] has as its target Cytochrome P450 2D6 (Homo sapiens) (UniProt P10635). Kind of assay: Cytochrome P450 Family 2 Subfamily D Member 6 (CYP2D6) small molecule antagonists: luciferase reporter qHTS assay (AID 1671196). Further: nearly all actives have a fitted effect of over 50% in size. Further: potency means the concentration at half of the fitted maximal effect. A digest of the protocol: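 Quantitative HTS of Tox21 chemicals against CYP2D6 using a luminescent proluciferin substrate. After NADPH addition, 1 h room-temperature reaction; luminescence recorded 20 min post detection reagent.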
For orientation: In a reporter assay the amount or activity of a reporter protein is the signal.

Assay [7] concerns the target Cytochrome P450 2C19 (Homo sapiens) (UniProt P33261). Nature of the assay: Cytochrome P450 Family 2 Subfamily C Member 19 (CYP2C19) small molecule antagonists: luciferase reporter qHTS assay (AID 1671197). Further: nearly all actives have a fitted effect of over 65% in size. Further: potency means the concentration at half of the fitted maximal effect. A digest of the protocol:
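Inhibition of CYP2C19 was scored from loss of luminescence in a P450-Glo proluciferin substrate assay, NADPH-started and run 1 h at 37C, with ketoconazole as positive control.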

Assay [8] deals with Cytochrome P450 2C9 (Homo sapiens) (UniProt P11712). Kind of assay: Cytochrome P450 Family 2 Subfamily C Member 9 (CYP2C9) small molecule antagonists: luciferase reporter qHTS assay (AID 1671198). Further: nearly all actives have a fitted effect of over 50% in size. Further: potency means the concentration at half of the fitted maximal effect. A digest of the protocol: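 CYP2C9 activity was measured with a P450-Glo proluciferin substrate. Enzyme–substrate mix was held with compound for 10 min at room temperature, then NADPH regeneration solution was added for 1 h at 37C. Luciferin product was read as luminescence.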

The target in assay [9] is Voltage-gated inwardly rectifying potassium channel KCNH2 (Homo sapiens) (UniProt Q12809). Nature of the assay: Human Ether-a-go-go-Related Gene (hERG) channel small molecule antagonists: fluorescence cell-based qHTS assay (AID 1671200). Further: nearly all actives have a fitted effect of over 50% in size. Further: potency means the concentration at half of the fitted maximal effect. A digest of the protocol:
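Kinetic two-minute fluorescence traces, sampled at 1 s, were collected following thallium stimulus of U2OS cells (1000 per well) that had been cultured overnight at 37 C and loaded with FluxOR II.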
A general note: Block of hERG is tested as a sign of cardiac risk.

Assay [10] addresses Cytochrome P450 3A4 (Homo sapiens) (UniProt P08684). Kind of assay: Cytochrome P450 Family 3 Subfamily A Member 4 (CYP3A4) small molecule antagonists: luciferase reporter qHTS assay (AID 1671201). A digest of the protocol: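 Proluciferin-to-luciferin conversion by CYP3A4, NADPH-regenerated, 1 h RT; luminescence read as RLU. Ketoconazole as control.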
The target in assay [11] is Cytochrome P450 1A2 (Homo sapiens) (UniProt P05177). Nature of the assay: Cytochrome P450 Family 1 Subfamily A Member 2 (CYP1A2) small molecule antagonists: luciferase reporter qHTS assay (AID 1671199). A digest of the protocol:
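Quantitative high-throughput format using the P450-Glo CYP1A2 system. Reaction initiated by NADPH regeneration solution, 1 h at room temperature, then stopped with detection reagent; luminescence measured 20 min later.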

Assay [12] can be described thus: Caspase-3/7 induction in CHO-K1 cells by small molecules, qHTS assay (AID 1346980). Further: nearly all actives have a fitted effect of over 15% in size. A digest of the protocol:
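Wild-type cells were seeded at 1,500 per well and settled 5 hr at 37 C, 5% CO2, then exposed to DMSO-dissolved compounds for 17 hr. Caspase-Glo 3/7 reagent was added, and luminescence was read after 30min at room temperature.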

Assay [13] deals with Nuclear receptor subfamily 1 group I member 2 (Rattus norvegicus) (UniProt Q9R1A7). Nature of the assay: Rat pregnane X receptor (rPXR) activation by small molecules, qHTS assay (AID 1346983). Further: nearly all actives have a fitted effect of over 20% in size. Particulars: rPXR luciferase reporter cells, One-Glo luminescence, 24 h; max activation: stronger effect = higher value. A digest of the protocol: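 Cell-based rPXR luciferase reporter assay, 2,000 cells per well, rested 5hr at 37 C before compound addition in DMSO, then 24 hr at 37 C. One-Glo reagent was added and luminescence read after 30 min at room temperature.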

Assay [14] concerns the target Nuclear receptor subfamily 1 group I member 2 (Homo sapiens) (UniProt O75469). Kind of assay: CYP3A4 induction through human pregnane X receptor (PXR) by small molecules, qHTS assay (AID 1346984). Further: nearly all actives have a fitted effect of over 40% in size. A digest of the protocol: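 Human PXR activation is tracked via CYP3A4 promoter-luciferase in DPX-2 (HepG2) cells. Compounds treat cells for 24hr at 37C, and luminescence is read after One-Glo.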

Assay [15] shares this target. Kind of assay: Human pregnane X receptor (PXR) activation by small molecules, qHTS assay (AID 1346985). Further: nearly all actives have a fitted effect of over 40% in size. A digest of the protocol: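 DPX-2 cells (HepG2 co-transfected with a PXR response element and a CYP3A4-promoter luciferase construct) were seeded at 2,000 per well, rested 5 hr at 37C, then exposed to DMSO-dissolved compounds for 24 hr. Activation was read as luciferase luminescence.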
On the % scale 0 is the no-effect control and ±100 the full control effect.

Sequence of Cytochrome P450 2D6 (Homo sapiens) (P10635 whole entry, looked up): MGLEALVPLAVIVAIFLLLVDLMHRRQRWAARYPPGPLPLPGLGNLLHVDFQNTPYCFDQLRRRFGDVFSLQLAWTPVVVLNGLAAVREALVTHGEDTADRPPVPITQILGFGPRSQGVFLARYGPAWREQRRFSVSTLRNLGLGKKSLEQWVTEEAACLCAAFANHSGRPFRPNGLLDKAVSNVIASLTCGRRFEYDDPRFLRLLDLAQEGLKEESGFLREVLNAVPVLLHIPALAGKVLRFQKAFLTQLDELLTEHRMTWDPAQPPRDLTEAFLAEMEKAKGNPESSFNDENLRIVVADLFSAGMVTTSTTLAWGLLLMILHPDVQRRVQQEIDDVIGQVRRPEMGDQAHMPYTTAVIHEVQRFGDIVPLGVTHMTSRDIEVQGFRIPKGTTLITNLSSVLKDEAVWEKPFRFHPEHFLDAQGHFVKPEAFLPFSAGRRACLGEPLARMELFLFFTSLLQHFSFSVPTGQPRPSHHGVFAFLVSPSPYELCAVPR
Sequence of Voltage-gated inwardly rectifying potassium channel KCNH2 (Homo sapiens) (Q12809 whole entry, looked up): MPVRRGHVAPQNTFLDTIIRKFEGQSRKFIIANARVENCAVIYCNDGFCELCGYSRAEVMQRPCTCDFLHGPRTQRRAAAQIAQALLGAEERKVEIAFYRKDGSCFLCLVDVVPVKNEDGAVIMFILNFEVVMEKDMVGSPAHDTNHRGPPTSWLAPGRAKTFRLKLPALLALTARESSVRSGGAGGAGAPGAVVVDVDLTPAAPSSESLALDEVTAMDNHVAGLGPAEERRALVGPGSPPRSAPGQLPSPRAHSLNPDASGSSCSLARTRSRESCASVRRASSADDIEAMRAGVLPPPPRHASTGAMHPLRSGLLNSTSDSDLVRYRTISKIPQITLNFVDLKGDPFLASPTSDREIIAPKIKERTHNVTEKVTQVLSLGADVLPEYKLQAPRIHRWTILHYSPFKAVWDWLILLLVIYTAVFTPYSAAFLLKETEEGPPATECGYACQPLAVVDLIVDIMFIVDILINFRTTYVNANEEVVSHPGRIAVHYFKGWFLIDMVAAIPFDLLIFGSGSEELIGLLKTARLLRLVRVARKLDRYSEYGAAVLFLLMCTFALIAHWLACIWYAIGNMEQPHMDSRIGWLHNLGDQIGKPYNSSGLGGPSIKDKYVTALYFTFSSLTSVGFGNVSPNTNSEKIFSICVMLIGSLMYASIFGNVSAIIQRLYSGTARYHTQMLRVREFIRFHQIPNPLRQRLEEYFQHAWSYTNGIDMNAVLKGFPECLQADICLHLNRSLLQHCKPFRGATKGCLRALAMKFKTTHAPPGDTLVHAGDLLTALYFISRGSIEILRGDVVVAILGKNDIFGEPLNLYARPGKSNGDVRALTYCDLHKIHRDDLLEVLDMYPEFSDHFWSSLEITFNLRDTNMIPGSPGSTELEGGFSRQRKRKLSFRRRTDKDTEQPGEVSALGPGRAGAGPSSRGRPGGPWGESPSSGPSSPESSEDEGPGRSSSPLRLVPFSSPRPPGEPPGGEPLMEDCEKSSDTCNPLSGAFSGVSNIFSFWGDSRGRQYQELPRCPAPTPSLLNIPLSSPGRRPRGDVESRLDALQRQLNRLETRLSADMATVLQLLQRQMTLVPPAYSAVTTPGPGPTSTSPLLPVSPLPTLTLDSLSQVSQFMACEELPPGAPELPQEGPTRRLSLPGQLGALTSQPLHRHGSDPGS
Sequence of Cytochrome P450 2C19 (Homo sapiens) (P33261 whole entry, looked up): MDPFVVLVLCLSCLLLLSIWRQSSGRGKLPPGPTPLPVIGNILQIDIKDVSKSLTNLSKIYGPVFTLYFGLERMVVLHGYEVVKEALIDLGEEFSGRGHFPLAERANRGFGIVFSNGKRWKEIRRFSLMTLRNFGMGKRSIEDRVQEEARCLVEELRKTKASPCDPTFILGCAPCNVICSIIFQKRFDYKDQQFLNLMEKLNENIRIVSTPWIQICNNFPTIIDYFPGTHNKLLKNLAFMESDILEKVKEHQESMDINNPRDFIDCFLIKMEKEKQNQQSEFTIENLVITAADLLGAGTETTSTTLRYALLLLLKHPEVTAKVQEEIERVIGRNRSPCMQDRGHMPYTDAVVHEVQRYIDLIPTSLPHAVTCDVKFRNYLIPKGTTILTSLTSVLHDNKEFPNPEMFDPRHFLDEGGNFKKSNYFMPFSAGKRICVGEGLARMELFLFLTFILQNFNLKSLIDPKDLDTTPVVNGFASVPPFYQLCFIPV
Sequence of Cytochrome P450 2C9 (Homo sapiens) (P11712 whole entry, looked up): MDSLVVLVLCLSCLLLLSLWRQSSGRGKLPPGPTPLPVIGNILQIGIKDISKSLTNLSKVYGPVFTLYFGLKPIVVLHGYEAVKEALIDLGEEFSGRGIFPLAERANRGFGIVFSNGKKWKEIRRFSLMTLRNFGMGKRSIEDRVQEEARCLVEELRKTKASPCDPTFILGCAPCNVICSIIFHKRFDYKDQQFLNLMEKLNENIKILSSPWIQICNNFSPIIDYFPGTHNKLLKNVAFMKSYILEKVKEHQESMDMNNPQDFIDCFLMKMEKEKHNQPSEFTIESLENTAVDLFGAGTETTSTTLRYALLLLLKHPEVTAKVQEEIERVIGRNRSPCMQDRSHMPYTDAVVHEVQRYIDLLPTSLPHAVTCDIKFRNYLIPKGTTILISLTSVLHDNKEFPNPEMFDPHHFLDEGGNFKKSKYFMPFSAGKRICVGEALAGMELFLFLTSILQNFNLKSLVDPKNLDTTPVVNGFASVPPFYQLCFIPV
Sequence of Nuclear receptor subfamily 1 group I member 2 (Rattus norvegicus) (Q9R1A7 whole entry, looked up): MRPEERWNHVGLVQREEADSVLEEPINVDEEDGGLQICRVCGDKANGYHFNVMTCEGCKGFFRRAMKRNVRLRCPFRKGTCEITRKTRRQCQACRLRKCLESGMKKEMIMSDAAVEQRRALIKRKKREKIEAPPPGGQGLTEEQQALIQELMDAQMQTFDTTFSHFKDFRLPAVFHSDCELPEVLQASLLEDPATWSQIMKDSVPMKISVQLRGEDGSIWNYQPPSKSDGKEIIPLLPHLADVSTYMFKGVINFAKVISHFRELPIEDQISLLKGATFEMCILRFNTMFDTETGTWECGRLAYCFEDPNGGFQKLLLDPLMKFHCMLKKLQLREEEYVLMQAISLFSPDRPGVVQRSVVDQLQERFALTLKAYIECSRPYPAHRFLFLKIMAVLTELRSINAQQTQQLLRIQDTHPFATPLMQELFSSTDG
Sequence of Cytochrome P450 1A2 (Homo sapiens) (P05177 whole entry, looked up): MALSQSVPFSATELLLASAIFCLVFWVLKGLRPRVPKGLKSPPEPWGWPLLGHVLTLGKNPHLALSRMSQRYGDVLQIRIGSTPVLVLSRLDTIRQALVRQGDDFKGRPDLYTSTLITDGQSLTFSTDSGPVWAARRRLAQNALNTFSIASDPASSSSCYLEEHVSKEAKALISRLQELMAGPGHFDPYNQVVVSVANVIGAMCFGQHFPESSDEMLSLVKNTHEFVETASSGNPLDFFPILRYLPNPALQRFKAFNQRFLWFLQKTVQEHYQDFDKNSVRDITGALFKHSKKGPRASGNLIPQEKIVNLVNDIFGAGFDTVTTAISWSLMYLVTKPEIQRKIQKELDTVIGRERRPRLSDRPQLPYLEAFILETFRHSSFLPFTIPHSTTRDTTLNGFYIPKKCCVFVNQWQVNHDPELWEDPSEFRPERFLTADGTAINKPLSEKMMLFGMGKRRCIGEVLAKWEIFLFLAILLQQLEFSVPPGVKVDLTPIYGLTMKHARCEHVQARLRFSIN
Sequence of Nuclear receptor subfamily 1 group I member 2 (Homo sapiens) (O75469 whole entry, looked up): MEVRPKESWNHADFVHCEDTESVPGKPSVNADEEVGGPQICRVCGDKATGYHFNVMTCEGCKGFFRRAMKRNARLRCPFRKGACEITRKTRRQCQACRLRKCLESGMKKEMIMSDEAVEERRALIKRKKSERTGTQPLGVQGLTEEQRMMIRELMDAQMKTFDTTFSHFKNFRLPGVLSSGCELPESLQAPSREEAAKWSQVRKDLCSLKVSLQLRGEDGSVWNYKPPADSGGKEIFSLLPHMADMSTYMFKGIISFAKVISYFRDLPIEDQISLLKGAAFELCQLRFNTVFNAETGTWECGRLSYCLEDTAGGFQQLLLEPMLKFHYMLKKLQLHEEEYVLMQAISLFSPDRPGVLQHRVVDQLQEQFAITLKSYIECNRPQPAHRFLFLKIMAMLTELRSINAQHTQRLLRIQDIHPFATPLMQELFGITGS
Sequence of Cytochrome P450 3A4 (Homo sapiens) (P08684 whole entry, looked up): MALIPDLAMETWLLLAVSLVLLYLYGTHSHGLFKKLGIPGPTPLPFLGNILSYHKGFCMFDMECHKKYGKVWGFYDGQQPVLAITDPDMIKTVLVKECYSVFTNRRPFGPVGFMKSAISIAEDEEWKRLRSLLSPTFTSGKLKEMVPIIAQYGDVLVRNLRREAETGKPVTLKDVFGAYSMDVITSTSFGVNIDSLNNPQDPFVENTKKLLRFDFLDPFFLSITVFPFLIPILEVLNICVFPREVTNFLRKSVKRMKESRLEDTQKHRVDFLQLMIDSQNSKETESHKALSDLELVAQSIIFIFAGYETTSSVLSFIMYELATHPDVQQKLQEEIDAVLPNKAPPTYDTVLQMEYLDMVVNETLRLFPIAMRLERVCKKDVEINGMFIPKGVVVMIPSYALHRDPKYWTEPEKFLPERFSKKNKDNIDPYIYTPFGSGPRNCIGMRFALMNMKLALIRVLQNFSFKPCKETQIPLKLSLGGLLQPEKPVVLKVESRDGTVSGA

On to `Cc1nc2ccccc2s1`, for which the Potency entry in assay [1], in [2], in [3], in assay [4], in assay [5] and in [6] was “inactive” in each case. Besides, the Potency result in assay [8], in [9] and in assay [10] was “inactive” each time. Besides, the Potency in assay [7] was 80.2 µM (active).

Consider `CCCOCCOCCO`, for which the Potency entry in assay [1], in assay [2], in assay [3], in assay [4], in [5] and in assay [6] was “inactive” each time. The Potency entry in assay [7], in [8], in [11] and in [9] was “inactive” each time.

Regarding `Cc1cnc(C)c(C)n1`, the Potency entry in assay [1], in [3], in assay [4], in assay [5], in [6] and in [7] was “inactive” in each case. In addition, the Potency entry in assay [8], in assay [9] and in assay [10] was “inactive” in each case. Moreover, the outcome in assay [12] was inactive.

With `O=C(NCCCN1CCOCC1)c1ccc(Cl)cc1`, the Potency result in [1], in assay [4], in assay [5], in [14], in assay [15] and in assay [7] was “inactive” throughout. Also, the Potency result in assay [8], in assay [11], in assay [9] and in assay [10] was “inactive” in each case. Moreover, the result in [12] was inactive. Besides, in assay [13], the max activation is 4.03%. Moreover, the Potency in assay [6] was 2.45 µM (active).

As for `CC(=O)Oc1ccc(C(=C2CCCCC2)c2ccc(OC(C)=O)cc2)cc1`, the Potency entry in [1], in assay [2], in assay [4], in assay [14], in assay [15] and in assay [11] was “inactive” in each case. The Potency entry in [9] and in assay [10] was “inactive” throughout. For the same compound, the call in [12] was inactive. In assay [13], the max activation is -2.09%. Moreover, the Potency in [6] was 15.5 µM (active); in assay [7] it was 9.77 µM (active); in [8] it was 9.77 µM (active).

Consider `Cc1ccccc1N1C(=O)c2cc(S(N)(=O)=O)c(Cl)cc2NC1C` (configuration not stated), for which the Potency result in assay [1], in [3], in assay [4], in assay [6], in assay [7] and in [11] was “inactive” each time. For the same compound, the Potency result in assay [9] is “inactive”. The compound was called inactive in assay [12]. The Potency in assay [5] is 5.31 µM (active).

`CCCCC1C(=O)N(c2ccccc2)N(c2ccc(O)cc2)C1=O` (configuration not stated): the Potency was 26.6 µM (active) in assay [1]; 3.76 µM (active) in assay [3]; 29.8 µM (active) in assay [4]; 11.9 µM (active) in [5]; 17.4 µM (active) in [7]; 9.77 µM (active) in assay [8]. In [13], the max activation was 1.09%. For the same compound, the Potency result in assay [14], in assay [15], in assay [11] and in assay [9] was “inactive” throughout.

As for `Cc1c(C(=O)NN2CCCCC2)nn(-c2ccc(Cl)cc2Cl)c1-c1ccc(Cl)cc1`, the Potency result in [2], in assay [14], in assay [15], in assay [6], in assay [7] and in assay [11] was “inactive” each time. Further, the results for the Potency in assay [3] and in assay [9] were 26.6 µM (active) and 2.13 µM (active), respectively. Besides, the result in [12] was inactive. In assay [13], the max activation was -8.23%.

As to `CN1CCCN=C1/C=C/c1cccs1`, the Potency entry in assay [1], in assay [2], in assay [3], in [4] and in [9] was “inactive” each time. The result in [12] was inactive.
